Results as given in ChEMBL document CHEMBL1157539, “Thousands of chemical starting points for antimalarial lead identification” (Nature, 2010).

Tested on: HepG2
Experiment: GSK_TCMDC: Percent inhibition of human HepG2 cell line. Test compounds present at 10uM.
Assay type: functional

`CN(C)C(=O)c1ccc(CN(Cc2ccc3c(c2)OCCO3)Cc2ccc3c(c2)OCO3)cc1` and `COc1cc2nc(-c3ccccc3)nc(N3CCN(C(=O)c4ccco4)CC3)c2cc1OC` are the same in Inhibition: 0% for the first, 0% for the second.

First: Cc1ncccc1C(=O)Nc1ccc(-c2cccc(-c3nc4cccc(C)c4[nH]3)c2)cc1
Second: Cc1cccc2nc(-c3cccc(-c4ccc(NC(=O)Nc5ccsc5)cc4)c3)[nH]c12
The Inhibition of the first is lower: 6% for the first, 27% for the second.

Going from `Cc1cc(Nc2ncc(C#N)c(Nc3ccccc3C(N)=O)n2)ccc1N1CCN(C)CC1.Cl` to `Cc1cc(N2CCCC2)nc(Nc2ccc(NC(=O)c3ccco3)cc2)n1`, the Inhibition falls from 99% to 23%.

Going from `CCCn1c(Sc2ccc(C#N)c([N+](=O)[O-])c2)nnc1-c1ccc(OC)cc1` to `CCN(c1cc(C)nc(Nc2ccc(Cl)cc2)n1)[C@H]1CCN(Cc2ccccc2)C1`, the Inhibition rises from 0% to 46%.

Compared with `Cc1ccc2nc(C)cc(Nc3ccccc3O)c2c1.Cl`, `Cc1ccc2[nH]c(C3CCCNC3)c(-c3ccncc3)c2c1` (stereo unspecified) is higher in Inhibition: 0% for the first, 10% for the second.

Going from `CCC1(CC)CN(c2ccccc2)c2ccc(O)cc2S(=O)(=O)C1CC(C)C` (stereo unspecified) to `CC(C)(C)CN1C(=O)C(c2ccccc2)(c2ccccc2)N=C1N.O=CO`, the Inhibition rises from 0% to 32%.

Compared with `Cl.N=C(N)NN=Cc1ccc2c(c1)Cc1ccccc1-2`, `Cl.O=C(/C=C/c1cccc(Cl)c1)Nc1ccc2nc(CN3CCCC3)ccc2c1` is lower in Inhibition: 72% for the first, 47% for the second.

First: CCc1cc(N2CCN(c3ccccc3F)CC2)nc(SCc2ccc(C(=O)NC3CC3)o2)n1
Second: O=C(c1cc(C(=O)NC2CCCCC2)c(=O)n(C2CCCCC2)c1)c1cc(F)ccc1O
The Inhibition of the first is lower: 9% for the first, 22% for the second.
